Results published in PubChem BioAssay AID2546 (National Center for Advancing Translational Sciences (NCATS), 2010).
About 11,000 (3.5%) of roughly 310,000 compounds were called active. Another 8% or so got no clear call; they are omitted. Calls follow the shape of the dose curve; as a rule, active = well fitted inhibition curve with a large enough effect; inconclusive = small, poorly fitted or top-dose-only effect, or effect the other way; inactive = flat fitted curve, though single readings scatter. Shown is part of a subset that was picked to be rich in actives.

Experiment: VP16 counterscreen qHTS for inhibitors of ROR gamma transcriptional activity;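 also: Gal4-VP16 expression switched on by copper sulfate through the metallothionein promoter; nearly all actives have a fitted effect of over 50% in size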
Conditions: Drosophila S2 Gal4-VP16 UAS-luciferase, luminescence, 20 h; series mostly up to 53.6 µM; activity, negative = inhibition: at the top concentration
From the text: NIH Molecular Libraries Probe Production Network [MLPCN]
NIH Chemical Genomics Center [NCGC]
Assay Provider: Dan Littman, New York University
The retinoic acid-related orphan receptor (ROR) gamma is a transcription factor that has a central role in the differentiation of Th17 cells, a subset of T helper cells that secrete the inflammatory cytokines IL-17, IL-17F, and IL-22. Th17 cells have been implicated in graft versus host disease, autoimmune disease and asthma. ROR gamma is induced in naive T helper cells in the presence of TGF-beta combined with IL-6, IL-21, or IL-23, and thereafter directs the expression of the Th17 lineage cytokines. To identify nonspecific inhibitors, a Drosophila Schneider cell line was stably transfected with two vectors: a gene expressing a fusion of the Gal4 DNA binding domain and VP16 transactivation domain under the control of the metallothionine promoter and a Photinus luciferase reporter regulated by the Gal4 binding site enhancer, UAS. […] Small molecule inhibitors that inhibit components common to the RORgt and VP16 assays, such as the Gal4 DNA binding domain or the UAS luciferase reporter, will be active in both assays and thus scored as nonspecific.
For screening, 600 cells in 4 uL/well were dispensed into white solid 1536-well plates (Grenier) using a solenoid-based dispenser. Following transfer of 23 nL compound or DMSO vehicle by a pin tool, the plates were incubated 1 hr at ambient temperature, and 1 uL/well copper sulfate (700 uM final concentration) was added. The plates were centrifuged 15 s at 1000 RPM and incubated 20 hr at ambient temperature. After addition of 1.5 uL Photinus luciferase detection reagent, the plates were incubated 10 min at ambient temperature and then read by a ViewLux (Perkin Elmer) to detect luminescence.
% is scaled to controls: 0 for no effect and ±100 for the full control effect; potency is read from the fitted curve at half-maximal effect.

Structure (SMILES) | activity, negative = inhibition | Potency
COc1ccc(S(=O)(=O)Nc2cccnc2)c(Cl)c1Cl | -4.29% (inactive) | 
COc1ccc(-c2nnc(NC(=O)CS(=O)(=O)c3ccc(Cl)cc3)o2)c(OC)c1 | -16.2% (inactive) | 
COc1ccc(-n2ncc3c2CC(C)(C)CC3NC(=O)CCc2c(C)noc2C)cc1 (stereo unspecified) | -3.92% (inactive) | 
COc1ccc(/C=N/NC(=O)c2cccc(C(F)(F)F)c2)cc1 | 6.66% [at 10 µM] (inactive) | 
CC1=NN(Cc2ccccc2)C(=O)/C1=C/c1ccc(N(C)C)cc1 | 4.44% (inactive) | 
CCSc1nsc(NC(=O)Nc2ccccc2OC)n1 | 24.6% (inactive) | 
O=S(=O)(NC1CCCCC1N1CCCCC1)c1ccc(Cl)cc1 (stereo unspecified) | -10.5% (inactive) | 
COc1ccc(NC(=O)CSc2nc(SC)ns2)c(OC)c1 | -10.1% (inactive) | 
CC(Oc1ccccc1[N+](=O)[O-])C(=O)N/N=C/c1ccoc1 (stereo unspecified) | -9.18% (inactive) | 
COc1ccc(S(=O)(=O)NCCc2cc3ccc(C)c(C)c3[nH]c2=O)cc1 | 6.83% (inactive) | 
Brc1ccc(-c2noc(-c3ccccc3)n2)o1 | -15.6% (inactive) | 
O=C(/C(=C/c1cccc(Cl)c1)c1nc2ccccc2[nH]1)c1ccccc1 |  | 12.6 µM (active)
CCn1c(O)c(N=NC(=O)c2cccc(S(=O)(=O)N3CCCCC3)c2)c2ccccc21 | 2.98% (inactive) | 
COc1ccccc1NC(=O)N1CCCC1C(=O)NCc1cccs1 (stereo unspecified) | -4.32% (inactive) | 
COc1ccc(/C=N/OCc2ccccc2C#N)c(OC)c1 | 5.87% (inactive) | 
CCn1c(C)c(C)c2cc(C(=O)N3CCN(c4cccc(C)c4C)CC3)ccc21 | 1.57% (inactive) | 
Cc1csc(NC(=O)NC2(C(F)(F)F)Oc3ccccc3O2)n1 | 1.3% (inactive) | 
OC(c1nc2ccccc2[nH]1)C(O)C(O)C(O)c1nc2ccccc2[nH]1 (stereo unspecified) | -6.56% (inactive) | 
S=c1[nH]nc(-c2cc(-c3ccccc3)n[nH]2)n1/N=C/c1c2ccccc2cc2ccccc12 |  | 6.31 µM (active)
C[n+]1ccc(C(=O)NCc2ccccc2)cc1 | -9.88% (inactive) | 
O=C(c1cc(COc2ccc(F)c(F)c2)on1)N1CCOCC1 | -16% (inactive) | 
COc1cc(C(=O)NCc2ccncc2)cc(Br)c1OCc1ccccc1 | -1.79% (inactive) | 
COc1cc(/C=N/NC(=O)c2ccoc2C)ccc1OCCN1CCCCC1 | -3.7% (inactive) | 
CN(C)S(=O)(=O)c1ccc(NC(=O)COC(=O)Cn2[nH]c(=O)c3ccccc3c2=O)cc1 | -2.41% (inactive) | 
COc1ccccc1NC(=O)c1ccc(C)s1 | 6.7% (inactive) | 
O=C(N/N=C/c1cccc([N+](=O)[O-])c1)c1ccncc1 | -2.67% (inactive) | 

Structure (SMILES) | activity, negative = inhibition | Potency
O=C(CCC1CCN(C(=O)c2cccc(Cl)c2F)CC1)Nc1ccccc1 | 21.2% (inactive) | 
O=[N+]([O-])c1ccc(N(CCO)Cc2ccccc2)c([N+](=O)[O-])c1 | -0.982% (inactive) | 
CC(C)(C)OC(=O)NNc1c2ccccc2nc2ccccc12 | -22.6% (inactive) | 
CC(C)OCCCNC(=O)CN1C(=O)/C(=C/c2ccccc2F)Oc2ccccc21 | -20.8% (inactive) | 
Cc1nc2ccccc2n1CC(=O)N/N=C/c1cccnc1 | 3.63% (inactive) | 
CCOC(=O)CSc1nc2sc3c(c2c(=O)[nH]1)CC(C)(C)OC3 | -4.44% (inactive) | 
Cc1cccc(NC(=O)COC(=O)CCc2ccccc2)c1C | -0.134% (inactive) | 
O=C(COC(=O)/C(=C/c1cccs1)c1cccs1)NCc1ccccc1Cl |  | 0.631 µM (active)
CNC(=S)N/N=C/c1ccc(OCc2ccccc2)c(Br)c1 |  | 3.55 µM (active)
CCn1c(=S)sc2c(=O)n(CC(=O)Nc3cccc(Br)c3)c(C)nc21 | -2.31% (inactive) | 
CCCN(CC1COc2ccccc2O1)C(=S)Nc1ccc(C)cc1 (stereo unspecified) |  | 12.6 µM (active)
Cc1nc2sccn2c(=O)c1S(=O)(=O)NCCc1ccccc1 | 0.199% (inactive) | 
Cc1ccc(S(=O)(=O)Nc2ccc3ncccc3c2)cc1 |  | 17.8 µM (active)
Cc1ccsc1C(=O)N/N=C/c1ccc([N+](=O)[O-])cc1 | 4.83% (inactive) | 
COc1ccc2nc(C)cc(Nc3cccc(C(=O)O)c3)c2c1 | -0.583% (inactive) | 
COc1ccccc1N1CCN(C(=O)c2cc(=O)c3cc(C)ccc3o2)CC1 | -0.286% (inactive) | 
CN(C)c1ccc(-n2cccc2/C=C2/SC(=Nc3ccc(F)cc3)NC2=O)cc1 | 5.37% (inactive) | 
CC(C)c1nc2ccc(C(=O)O)cc2[nH]1 |  | 20 µM (active)
CC(=O)Nc1cccc(NC(=O)c2ccc3c(c2)CCN3S(C)(=O)=O)c1 | -2.68% (inactive) | 
Cc1ccc(CC2S/C(=C(/C#N)C(=O)N3CCOCC3)N(c3ccccc3)C2=O)cc1 (stereo unspecified) | -4.04% (inactive) | 
COc1ccccc1OCCCC(=O)Nc1ccc2c(c1)OCCO2 | 14.8% (inactive) | 
CC(=O)c1c(C)[nH]c(=S)c(C#N)c1-c1ccc(F)cc1 | -8.92% (inactive) | 
CCCCCCn1cc(C(=O)O)c(=O)c2cc(F)c(N3CCCCC3)cc21 | -9.72% (inactive) | 
Cc1ccc(NC(=O)C2CCCN2S(=O)(=O)c2cccc3cccnc23)c(C)c1 (stereo unspecified) | 16.3% (inactive) | 
N#CC(C#N)=CN=c1ccn(Cc2ccc(Cl)cc2Cl)cc1 | -4.82% (inactive) | 
c1ccc(-c2noc(-c3cccs3)n2)nc1 |  | 12.6 µM (active)

Structure (SMILES) | activity, negative = inhibition | Potency
CC1CCN(Cc2nc(-c3ccc(Cl)cc3)no2)CC1 | -21.9% (inactive) | 
Cc1cc(C2=NNC(=Nc3ccc(S(=O)(=O)N4CCOCC4)cc3)SC2)c(C)n1CC1CCCO1 (stereo unspecified) | 2.49% (inactive) | 
COc1ccc(OC)c(NC(=O)c2ccc3c(c2)CCN3S(C)(=O)=O)c1 | -1.41% (inactive) | 
Cc1cccc(NC(=S)NCCc2ccc(Cl)cc2)c1C |  | 7.08 µM (active)
Cc1cccc(N=C2NN=C(c3c[nH]c4ccccc34)CS2)c1 |  | 7.94 µM (active)
Cc1ccsc1/C=N/Nc1ccc(Cl)nn1 | 1.26% (inactive) | 
Cc1cccc(-n2c(C)cc(/C=N/NC(N)=S)c2C)c1 |  | 2.82 µM (active)
COc1ccccc1NC(=S)N1CCN(c2ccc(F)cc2)CC1 | -3.46% (inactive) | 
C/C(=N\NC(=O)c1ccccc1F)c1ccccn1 |  | 1.12 µM (active)
O=C(Nc1ccccc1)c1ccco1 | 6.47% (inactive) | 
O=C(COC(=O)c1n[nH]c2ccccc12)NCc1ccccc1 | 7.8% (inactive) | 
O=C(CCC(=O)Nc1ccccc1)N/N=C/c1ccccc1F | 19% (inactive) | 
CCOC(=O)[C@@H]1[C@H]2COc3cc(OC)ccc3[C@@H]2N2C(=O)N(c3cccc(C)c3)C(=O)[C@@]12C | -2.17% (inactive) | 
CCNC(=S)Nc1cccc(Cl)c1C |  | 17.8 µM (active)
COc1cccc(-n2cc(C(=O)O)c3ccccc3c2=O)c1 | -0.477% (inactive) | 
COc1ccc(-n2c(C)csc2=S)cc1 | 2.5% (inactive) | 
Cn1nccc1/C=N\NC(=O)c1ccc(Cl)cc1 | -8.81% (inactive) | 
CC(NC(=S)Nc1ccc(OC(F)F)cc1)c1ccc(F)cc1 (stereo unspecified) |  | 12.6 µM (active)
CC(=O)N1c2ccc(S(=O)(=O)N3CCC(C(=O)N4CCN(c5ccccc5)CC4)CC3)cc2CC1C (stereo unspecified) | 4.75% (inactive) | 
CCOc1ncccc1C(=O)NCCc1ccc(OC)cc1 | -0.0396% (inactive) | 
COC(=O)c1cccc(N(CC(=O)NCC2CCCO2)C(=O)CCC(=O)Nc2cc(C)on2)c1 (stereo unspecified) | 3.36% (inactive) | 
O=C(NC1CCCCCCC1)c1cccs1 | -16.3% (inactive) | 
CC(=O)Nc1ccc(-c2nc3ccccc3o2)cc1 | -15.3% (inactive) | 
CCOc1ccc2[nH]c(C(=O)N/N=C/c3cccc(OC)c3OC)cc2c1 | 4.44% (inactive) | 
Cc1ccc(S(=O)(=O)c2ccc(Oc3ccccc3)cc2)cc1 | -26.4% (inactive) | 
CCOC(=O)c1c(S(=O)(=O)Nc2cccc(Cl)c2)c(C)n(C)c1C | -12% (inactive) | 

Structure (SMILES) | activity, negative = inhibition | Potency
Cc1ccc(S(=O)(=O)N2CCN=C2SCc2c(F)cccc2Cl)cc1 | 3.35% (inactive) | 
COc1ccc(NC(=S)NCC2CCN(c3ccc(OC)cc3)C2)cc1 (stereo unspecified) |  | 4.47 µM (active)
Cc1nc([N+](=O)[O-])cn1CC(=O)Nc1ccc(Cl)cc1 | -5.36% (inactive) | 
CCN(C(=O)CN1C(=O)/C(=C/c2ccc(F)cc2)SC1=S)C1CCS(=O)(=O)C1 (stereo unspecified) | -1.96% (inactive) | 
COC(=O)[C@H](C)NC(=O)Nc1ccc(OC(F)(F)F)cc1 | 5.72% (inactive) | 
Cc1ccc(Cn2ccc(NC(=O)c3cc(C(C)C)on3)n2)cc1 | 10% (inactive) | 
CC(C)CC(=O)NC(=S)NCc1ccccc1 |  | 10 µM (active)
COc1ccc(/C=N/NS(=O)(=O)c2ccc(NC(C)=O)cc2)cc1 | 2.73% (inactive) | 
CCn1c2ccc(F)cc2c2nnc(SCCN3CCOCC3)nc21 | -1.32% (inactive) | 
CCc1ccc(/C=C2\SC(N3CCOCC3)=NC2=O)cc1 | -8.68% (inactive) | 
Cc1noc(C)c1C(=O)OCC(=O)/C=C1\N(C)c2ccccc2C1(C)C | -5.14% (inactive) | 
O=C(c1ccc(OC2CCN(C/C=C/c3ccc(F)cc3)CC2)cc1)N1CCCCC1 | 7.64% (inactive) | 
COc1ccc(C)cc1NC(=O)C(OC(=O)c1cccc(S(=O)(=O)N(C)c2ccccc2)c1)c1ccccc1 (stereo unspecified) | 3.82% (inactive) | 
COC(=O)CSc1nnc(NC(=O)CCc2ccccc2)s1 | -9.32% (inactive) | 
Cc1ccc2c(c1)N(CC(=O)N1CCOCC1)C(=O)CO2 | -15.3% (inactive) | 
S=C(NCCc1ccccc1)Nc1ccccc1 |  | 17.8 µM (active)
Cc1cc(=O)[nH]c(N/N=C/c2ccc3c(c2)OCCO3)n1 | -22.2% (inactive) | 
CC1CC(C)CN(CCOc2cccc3ccccc23)C1 (stereo unspecified) | 0.773% (inactive) | 
O=C(c1ccccc1)N1CCC(CC2CC(c3ccc(Cl)cc3)=NO2)(C(=O)NCC2CCCCC2)CC1 (stereo unspecified) | 11.9% (inactive) | 
Cc1[nH]c2ccccc2c1C(=O)CN1CC(C)CC(C)C1 (stereo unspecified) | 0.792% (inactive) | 
Cc1cccc(/C(N)=N/OC(=O)c2ccccc2Cl)c1 |  | 5.01 µM (active)
O=C(/C=C/c1cccc([N+](=O)[O-])c1)N1CCN(Cc2ccccc2)CC1 | 0.48% (inactive) | 
Nc1nonc1-n1nnc(C(=O)N/N=C/c2cc(Br)ccc2O)c1CSC1=NCCS1 |  | 4.47 µM (active)
